KB-V1 MDR tox: kills drug-selected multidrug resistant KB-V1 cells. KB-V1 MDR cells viability, CellTiter-Glo, 72 h. Potency, µM (series often up to 46.1 µM), hits mostly cytotoxic. actives 3.4% (n = 400,000); further: on the % scale 0 is the no-effect control and ±100 the full control effect; nearly all actives have a fitted effect of over 60% in size
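KB-V1 MDR subline cells in DMEM (phenol-red free, 10% FBS) exposed to compounds in qHTS concentration series for 72 h at 37 degrees C. Viability read by CellTiter-Glo luminescence; concentration-effect curves fitted after normalization and correction.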
MCF10A rerep: induces DNA re-replication in MCF 10a normal breast cells; actives 2.9% (n = 350,000); Potency, µM (titrated, usually from 46.1 µM), without a hit: at the top dose activity, positive = re-replication, most hits filed as activators; MCF 10A DNA re-replication, Hoechst nuclear intensity, 48 h; AID 624296; further: % of control where 0% means no effect; nearly all actives have a fitted effect of over 50% in size
HT1080 IDH1KD tx: kills HT-1080 cells with IDH1 knockdown; HT-1080 IDH1 knockdown viability, ATP luminescence, 48 h; Potency, µM (doses to about 46.1 µM), for inactives: at the highest dose activity, negative = toxicity, usual class: cytotoxic; actives 2% (n = 360,000);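 further: 0% = DMSO wells and -100% = cell-free medium wells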
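Knockdown cells (IDH1KD HT-1080) received compounds 2 h after plating at 750 cells/well and were kept 48 h at 37 °C in 5% FBS RPMI. A CellTiter-Glo luminescence read gave % activity for curve fitting.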
KB-3-1 cytotox: kills parental KB-3-1 adenocarcinoma cells; KB-3-1 viability, CellTiter-Glo ATP luminescence, 72 h; Potency, µM (series often up to 46.1 µM), actives largely listed as cytotoxic; actives 1.4% (n = 400,000); AID 1347075; further: on the % scale 0 is the no-effect control and ±100 the full control effect; nearly all actives have a fitted effect of over 60% in size
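Parental KB-3-1 viability, qHTS format: 72 h compound exposure, 37 °C; CellTiter-Glo; media-only wells and DMSO plates as controls; concentration-effect fits on corrected data.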
HT1080NT lethal: kills 2HG-producing HT-1080-NT fibrosarcoma cells; Potency, µM (highest dose often 46.1 µM), inactives show at the top dose activity, negative = less viability, most hits filed as cytotoxic; actives 1.6% (n = 360,000); AID 686970; HT-1080-NT fibrosarcoma viability, CellTiter-Glo ATP luminescence, 48 h;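 further: NT is the 2HG producing partner of a matched IDH1 knockdown line; 0% = DMSO-treated cells and -100% = media-only wells without cells; nearly all actives have a fitted effect of over 55% in size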
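Compounds were tested in concentration-response format on HT-1080-NT cells for 48 hours at 37 degrees C. Cell viability came from CellTiter-Glo luminescence; curves were classified by r2, response magnitude and activity.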
SW480 rerep: induces DNA re-replication in SW480 colon adenocarcinoma cells | Potency, µM (series often up to 46.1 µM), inactives show at the highest dose re-replication activation, hits mostly activators | actives 1.8% (n = 340,000) | SW480 DNA re-replication, Hoechst DNA content imaging, 48 h; further: % of control where 0% means no effect; nearly all actives have a fitted effect of over 55% in size
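Image-based read-out: total Hoechst fluorescence of nuclei (405 nm excitation, 500-530 nm emission), with hits raising the fraction of high-intensity nuclei. SW480 colon cells incubated 48 hr with compounds at 37 C.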
Numbers without * were called inactive; i = inactive; ? = inconclusive; . = no result given. An excerpt weighted towards active compounds, which were near 8% of everything screened. The call rests on the fitted dose curve; in most records, active means well fitted curve in the direction sought with a large enough effect; inconclusive means small, poorly fitted or top-dose-only effect, or another doubt; inactive means no such curve, though single readings can be large; an effect the other way counts as inactive or inconclusive. Potency means the concentration at half of the fitted maximal effect.

SMILES	KB-V1 MDR tox	MCF10A rerep	HT1080 IDH1KD tx	KB-3-1 cytotox	HT1080NT lethal	SW480 rerep
O=C(Nc1cccc(S(=O)(=O)Nc2ccccc2Cl)c1)c1ccc(Cl)nc1	2.6µM*	-51%	-8%	5.2µM*	-4%	3%
Cc1cc(C(=O)CSc2nc3ccc(Cl)cc3[nH]2)c(C)n1C	21µM*	-2%	-10%	i	-30%	-3%
CCOc1ccc(CCNC(=O)c2cccc(Nc3nc4ccccc4nc3-n3nc(C)cc3C)c2)cc1OCC	i	.	.	i	.	.
CS/C(=N\N(C)C(N)=O)c1ccccc1	i	3%	10%	i	10%	3%
Nc1ccccc1SCC(=O)Nc1nc(-c2ccccc2)cs1	?	?	?	4.1µM*	-8%	1%
Cc1nc2ccccn2c1-c1csc(Nc2ccc(C(=O)O)cc2)n1	?	12µM*	3.3µM*	?	2.1µM*	12µM*
CN(c1ccccc1)S(=O)(=O)c1ccc(NC(=O)c2nc(S(C)(=O)=O)ncc2Cl)cc1	?	?	12µM*	?	?	9.2µM*
CCc1ccc(-c2csc3[n+]2CCN3C(C)=O)cc1	i	?	-4%	i	0%	2.3µM*
COc1ccc(CNC(=O)c2ccc3nc(CCc4ccccc4)oc3c2)cc1OC	?	.	.	i	.	.
C=CCN(CC=C)S(=O)(=O)c1ccc2nc(NC(=O)C3CCCO3)sc2c1 (configuration not stated)	8.2µM*	?	?	?	?	?
COc1ccc(NS(=O)(=O)c2cc(OC)ccc2OC)cc1	i	1%	-3%	i	7%	-6%
COc1ccc(-n2c(C)cc(C(=O)COC(=O)Cc3n[nH]c(=O)c4ccccc34)c2C)cc1	?	7%	?	i	?	-3%
CCn1c(SCC(=O)Nc2ccc3c(c2)c2ccccc2n3CC)nnc1-c1ccco1	i	11%	0%	i	?	5%
CN(C)/C=N/C(=S)Nc1ccc(Cl)cc1Cl	i	?	3%	i	2%	21µM*
Cc1cc(C)n(CCc2nc(-c3cc4ccccc4o3)cs2)n1	16µM*	20%	6%	i	2%	1%
O=C(CCS(=O)(=O)c1ccccc1)Nc1ccc(-c2nc3ccccc3s2)cc1	?	-4%	-7%	i	-2%	?
Cc1ccc(Nc2c(-c3ccc(N4CCOCC4)cc3)nc3ncccn23)cc1	i	0%	-1%	i	-7%	-2%
CC#CCN1c2ccccc2[C@]23C[C@@H](C(=O)OC)N(C(=O)NC(C)(C)C)C2=NC(C(=O)OC)=C(C(=O)OC)[C@H]13	i	9%	0%	i	1%	1%
CCOc1ccccc1C=NNC(=O)C(=O)NN=Cc1ccccc1OCC	i	-6%	-2%	i	-3%	-13%
CSc1nc(NCC(C)O)c2c3c(sc2n1)CN(C)CC3 (configuration not stated)	i	-5%	0%	i	2%	-6%
COC(=O)c1cc(COc2ccc3oc(C)c(C(=O)OC)c3c2)c(C)o1	?	15µM*	?	i	?	18µM*
Cc1c(C(=O)N2CC(C)OC(C)C2)sc2nc(-c3ccc(F)cc3)cn12 (configuration not stated)	8.2µM*	-8%	-4%	?	19%	-3%
Clc1cccc(Oc2ncccn2)c1	i	13%	8%	i	8%	-1%
Cn1ncc(C(=O)N2CCN(c3ccccc3)CC2)c1C1CCN(C(=O)OC(C)(C)C)CC1	i	.	.	i	.	.
CCOC(=O)c1ccc(S(=O)(=O)Nc2ccc3cn[nH]c3c2)cc1	18µM*	5%	-27%	?	-8%	1%
SMILES	KB-V1 MDR tox	MCF10A rerep	HT1080 IDH1KD tx	KB-3-1 cytotox	HT1080NT lethal	SW480 rerep
O=C(Cn1c(COc2ccccc2)nc2ccccc21)Nc1cc(Cl)cc(Cl)c1	i	12µM*	?	i	?	-2%
CCOC(=O)c1c(C)n(C)c2cc(-c3cccc(C(F)(F)F)c3)c(O)cc12	i	20%	7%	i	19%	-119%
Cc1[nH]c2ccccc2c1/C=C/c1nc2ccccc2c(=O)n1CCO	12µM*	?	-24%	12µM*	?	?
N=c1n(CCN2CCCCC2)c2ccccc2n1CC(=O)c1cccs1	i	?	?	?	?	8.2µM*
CN(C)CCSc1nc(O)c(-c2ccccc2)c(=O)n1-c1ccccc1	i	-2%	8%	i	3%	-10%
CC1=CC(C)(C)Nc2ccc(Cc3ccc4c(c3)C(C)=CC(C)(C)N4)cc21	i	29µM*	-17%	i	-15%	1%
NC(=O)c1cccc2c1-c1ccccc1/C2=N/NC(N)=S	i	-5%	8%	i	0%	-9%
Cc1ccc(NC(=O)c2cc3c(s2)CCCC3)cc1S(=O)(=O)Nc1ccccc1Cl	?	17%	?	?	-4%	?
Cc1cc(S(=O)(=O)NCc2ccccc2)ccc1OCC(=O)NCc1ccccn1	?	-2%	-5%	i	-3%	-2%
Cc1cc(C)c(C)c(S(=O)(=O)ON2C(=O)c3ccccc3C2=O)c1C	i	7.3µM*	7.3µM*	i	?	21µM*
Cn1cc(CN2CCC(C(=O)Nc3cccc(-c4cccc(F)c4)c3)CC2)cn1	i	?	23µM*	i	21µM*	?
CC(C)(C)C1CCc2c(sc(NC(=O)CSc3ncn[nH]3)c2C#N)C1 (configuration not stated)	16µM*	?	11µM*	?	11µM*	?
O=C(/C=C/c1ccc(Cl)cc1Cl)Nc1cccc(S(=O)(=O)NC2=NCCCCC2)c1	i	?	?	i	-17%	1%
CC1=C(C(=O)N2CCCCCC2)CC(CC(=O)NC(c2ccccc2)c2ccccc2)C(=O)N1CCC1=CCCCC1 (configuration not stated)	16µM*	.	?	?	?	.
CN1CCN(C(=O)c2ccc(Cl)c(S(=O)(=O)N3CCCCC3)c2)CC1	15µM*	-2%	-13%	i	0%	4%

Source: PubChem BioAssay (National Center for Advancing Translational Sciences (NCATS))
